HT1080-NT tox: kills 2HG-producing HT-1080-NT fibrosarcoma cells; HT-1080-NT fibrosarcoma viability, CellTiter-Glo ATP luminescence, 48 h; Potency, µM (highest dose often 46.1 µM), hits mostly cytotoxic; 360,000 tested, 1.6% active; AID 686970;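 further: NT is the 2HG producing partner of a matched IDH1 knockdown line; nearly all actives have a fitted effect of over 55% in size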
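Viability of the 2HG-overproducing fibrosarcoma line after 48 hours of compound exposure at 37 degrees C was determined by luminescence with CellTiter-Glo, and concentration-effect curves were then fitted and categorized.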
KB-V1 MDR tox: kills drug-selected multidrug resistant KB-V1 cells; 400,000 tested, 3.4% active; Potency, µM (top dose mostly 46.1 µM), actives largely listed as cytotoxic; AID 1347076; KB-V1 MDR cells viability, CellTiter-Glo, 72 h; further: nearly all actives have a fitted effect of over 60% in size
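Cells of the MDR subline KB-V1 are plated, dosed with compound at multiple concentrations, and incubated 72 h at 37 degrees C; CellTiter-Glo is then added and luminescence read after 10 min.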
DT40 TDP1 no CPT: qHTS for Inhibitors of human tyrosyl-DNA phosphodiesterase 1 (TDP1): qHTS in cells in absence of CPT | DT40 Tdp1-/- hTDP1 cells, no CPT, ATP luminescence, 48 h | Potency, µM (doses to about 46.2 µM), hits mostly inhibitors | 420,000 tested, 15% active | AID 686978, 2013; further: nearly all actives have a fitted effect of over 55% in size
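DT40 Tdp1-/-;hTDP1 cells, no CPT (DMSO vehicle only), 400 cells/well; compounds pin-transferred; ≥48 hr, 37 °C; CellTiter-Glo 30 min RT dark, luminescence read.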
TDP1 cell CPT: growth inhibition of DT40 Tdp1-/-;hTDP1 cells with camptothecin (screen for TDP1 inhibitors). chicken DT40 Tdp1-/-;hTDP1 cells + 20 nM CPT, ATP luminescence, 48 h. Potency, µM (titrated, usually from 46.2 µM), usual class: inhibitors. 420,000 tested, 12% active; further: nearly all actives have a fitted effect of over 55% in size
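Cell growth measured by CellTiter-Glo luminescence after a minimum 48 h, 37 C compound exposure with 20 nM CPT in Tdp1-knockout DT40 cells stably expressing hTDP1, seeded 400/well; qHTS titration format.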
KB-3-1 tox: KB-3-1 parental cell cytotoxicity; KB-3-1 viability, CellTiter-Glo ATP luminescence, 72 h; 400,000 tested, 1.4% active; Potency, µM (top dose mostly 46.1 µM), most hits filed as cytotoxic; AID 1347075; further: nearly all actives have a fitted effect of over 60% in size
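Cytotoxicity measured as CellTiter-Glo luminescence after 72 h at 37 C. Compound titrations were pinned onto drug-naive KB-3-1 parental adenocarcinoma cells grown in DMEM with 10% FBS, and normalized data fitted to concentration-response curves.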
HT1080 IDH1KD tx: HT-1080 IDH1 knockdown cell toxicity (counter line); HT-1080 IDH1 knockdown viability, ATP luminescence, 48 h; Potency, µM (doses to about 46.1 µM), actives largely listed as cytotoxic; AID 686971; 360,000 tested, 2% active
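HT-1080-IDH1KD cells (IDH1 knocked down), 750/well in RPMI with 5% FBS, treated with compound 48 h at 37 degrees C. Viability by CellTiter-Glo luminescence, normalised to DMSO and no-cell wells; concentration-response curves classed.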
Numbers stand for hits; n = inactive; u = inconclusive; x = no result given; [ ] = dose if it differs, or a comment. Hits are enriched below; roughly 19% of the tested compounds scored in any of these assays. The call rests on the fitted dose curve; in most records, active means well fitted curve in the direction sought with a large enough effect; inconclusive means small, poorly fitted or top-dose-only effect, or another doubt; inactive means no such curve, though single readings can be large; an effect the other way counts as inactive or inconclusive.

SMILES	HT1080-NT tox	KB-V1 MDR tox	DT40 TDP1 no CPT	TDP1 cell CPT	KB-3-1 tox	HT1080 IDH1KD tx
CC1CCN(c2nc3c(N)ncnc3n2[C@@H]2O[C@H](CO)[C@@H](O)[C@H]2O)CC1	n	n	n	n	n	n
CC(=O)O[C@@H]1[C@H](OC(=O)CC(C)C)c2c(ccc3ccc(=O)oc23)OC1(C)C	n	n	u	26µM	n	n
Oc1ccccc1C=NNc1nc2ccccc2s1	18.4µM	n	0.0517µM	0.0651µM	u	8.2µM
Cc1ccccc1NC(=S)NCc1ccc2c(c1)cc(C)n2C	15µM	21µM	3.3µM	2.9µM	u	u
CC1CC2OC2CC1COC(=O)C1CC2OC2CC1C (configuration not stated)	n	n	u	16.4µM	n	n
Cc1ccc(C)c(Cn2c(C3CC(=O)N(c4ccccc4C)C3)nc3ccccc32)c1 (configuration not stated)	x	n	20.6µM	23.1µM	n	x
CCNc1nc(CN2CCCCC2)nc2scc(-c3ccccc3)c12	n	u	16µM	12µM	u	u
COc1ccc(C(CCN(Cc2ccc(OC)c(OC)c2)C(C)=O)c2ccccc2)cc1 (configuration not stated)	n	n	21µM	21µM	n	n
COc1ccc2nc(SCC(=O)N(C)C3CCCCC3)c(C#N)cc2c1	n	15µM	u	u	n	n
CC(=O)Nc1ccc(CNc2nc(NC(C)C)nc3cc(-c4ccccc4)sc23)cc1	u	21µM	4.1µM	3.7µM	u	u
CC(C)(C)c1ccc(CSc2nnc(-c3ccccn3)n2Cc2ccco2)cc1	u	n	u	u	u	u
CCc1cccc(NC(=O)CCNS(=O)(=O)c2ccc3c(c2)CCN3C(C)=O)c1	x	n	n	u	n	x
O=C(Nc1ccc(Br)cc1)c1cc(S(=O)(=O)NC2CCCC2)ccc1F	x	u	21µM	23µM	21µM	x
CC(C)NC(=O)C1(C)CN(S(C)(=O)=O)CC(=O)N1C1CC1 (configuration not stated)	n	n	n	n	n	n
CCOc1ccc(Nc2cc(C)nc3nncn23)cc1	x	x	n	n	x	x
CN1CCN(C(=O)c2cc3c(c(-c4cccc(-c5cc6ccccc6o5)c4)n2)[C@@H](CCO)N(S(=O)C(C)(C)C)C3)CC1 (some centres not stated)	n	n	u	u	n	n
Cc1ccc2nc(SCC(=O)Nc3ccc(C(N)=O)cc3)[nH]c2c1	n	n	n	n	n	n
CCCCCCn1cc(CN2CC(N3CCN(Cc4cccc(C)c4)CC3)CS2(=O)=O)nn1 (configuration not stated)	n	n	23µM	u	n	n
O=S(=O)(c1ccc(-c2cnc(C3CC3)o2)cc1)N1CCN(c2ccccc2F)CC1	x	n	n	u	n	x
Cc1ccc(C)c(Nc2nc(NCc3ccco3)nc3nccnc23)c1	x	n	u	u	n	x
O=C1CCC(c2ccccc2)(C2CCN(Cc3ccccc3)CC2)C(=O)N1 (configuration not stated)	n	n	n	n	n	n
CC(=O)Nc1cc(C(F)(F)F)ccc1Oc1cccc(Br)c1	n	n	13µM	23µM	u	n
COc1cc2ccccc2cc1C(=O)N1CCc2ccccc21	u	n	15µM	16µM	u	u
COC(=O)c1cc2c(C)c(C)c3ccccn3c-2c1C(=O)OC	n	u	u	26µM	n	n
CCOC(=O)C1(CCC(C)C)CC(CSc2nc3ccccc3[nH]2)OC1=O (configuration not stated)	n	u	18µM	12µM	n	n
SMILES	HT1080-NT tox	KB-V1 MDR tox	DT40 TDP1 no CPT	TDP1 cell CPT	KB-3-1 tox	HT1080 IDH1KD tx
CCOc1ccc(Cn2c(CNS(=O)(=O)c3cccs3)nc3cccnc32)cc1	x	x	23µM	u	x	x
O=C(c1ccc(-c2ccccc2)c(F)c1)C1CCCN(C(=O)c2cncs2)C1 (configuration not stated)	n	u	13µM	u	n	n
C=C(C)COc1ccc(-c2ncncc2-c2ccc(Cl)cc2)c(O)c1	n	n	n	n	n	n
O=C(CCCl)Nc1nc2c(s1)CCc1ccccc1-2	9.2µM	n	5.8µM	13µM	u	9.2µM
Cc1ccc2c(c1)cc1c(=O)n(Cc3cccc(Cl)c3)nc(C)n12	x	u	u	u	n	x
CCOC(=O)c1cnc2ccc(C)cc2c1Nc1ccc(N(CC)CC)cc1	x	n	6.5µM	12µM	n	x
COc1ccc(OCc2ccc(-c3nc(C#N)c(NC(C)c4ccccc4)o3)o2)cc1 (configuration not stated)	x	u	n	n	n	x
CCOC(=O)c1ccccc1NC(=O)Cn1c(=O)n(Cc2ccc(C(=O)NCc3ccc4c(c3)OCO4)cc2)c(=O)c2ccccc21	x	u	n	n	n	x
COc1ccccc1-c1c(C)oc2cc(OC(=O)c3ccco3)ccc2c1=O	n	u	u	u	u	n
Cc1nc2sccn2c(=O)c1S(=O)(=O)NCc1ccc(F)cc1	x	n	n	n	n	x
S=C(NCCc1ccccc1)N1CCN(C23CC4CC(CC(C4)C2)C3)CC1	n	u	8.2µM	10µM	n	n
CCOCCc1nn2c(=O)cc(COC(=O)C(CC)c3ccccc3)nc2s1 (configuration not stated)	x	n	u	u	n	x
CCC(C)C(=O)NCCc1ccc(S(N)(=O)=O)cc1 (configuration not stated)	n	n	n	n	n	n
COc1ccc(C=NNC(=O)CCCC(=O)NN=Cc2ccc(OC)c(O)c2)cc1O	n	n	n	n	n	n
CN(CCO)C(=O)c1cn(C2CCCN(Cc3cc4ccccc4s3)C2)nn1 (configuration not stated)	x	x	n	n	x	x
CCOC(=O)c1cnc2ccc(OCC)cc2c1NCc1ccccc1	n	1.84µM	6.51µM	5.8µM	u	u
Cc1ccc2ccc(C(Nc3ccccn3)c3ccccc3)c(O)c2n1 (configuration not stated)	n	u	18µM	23µM	n	n
COc1cccc(C(=O)C2CCCN(Cc3cn(C)nc3-c3ccccc3)C2)c1 (configuration not stated)	n	n	u	23µM	n	n
Cc1ccc(NC(=O)Nc2cccs2)nc1	n	n	n	n	n	n
Cc1cccc(NC(=O)Nc2nnc(N(C)C3CCCCC3)s2)c1C	x	n	u	n	n	x
